# Measurements published in PubChem BioAssay (NCI).
# Compounds without any hit were thinned out: in the full panel of roughly 83,000, 20% have a hit.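 Treatment: one concentration, 48 hours, 96-well format. Scoring: percent growth, with anything below 10 considered active.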 Values without a mark were called inactive. Activity calls are given as the source filed them.
# Key:
# Experiment in all cases: NCI-60 one-dose screen, 48 h (100 = growth as untreated, 0 = no growth, -100 = all killed)
# Conditions in all cases: 10 µM unless noted
# SK-MEL-2 melanoma = tested on: SK-MEL-2 melanoma
# EKVX NSCLC = tested on: EKVX NSCLC
# SN12C renal = tested on: SN12C renal
# UO-31 renal = tested on: UO-31 renal
# TK-10 renal = tested on: TK-10 renal
# ACHN renal = tested on: ACHN renal
# CAKI-1 renal = tested on: CAKI-1 renal
# A498 renal = tested on: A498 renal
# CCRF-CEM leukemia = tested on: CCRF-CEM leukemia
# MOLT-4 leukemia = tested on: MOLT-4 leukemia
Compound,growth (SK-MEL-2 melanoma),growth (EKVX NSCLC),growth (SN12C renal),growth (UO-31 renal),growth (TK-10 renal),growth (ACHN renal),growth (CAKI-1 renal),growth (A498 renal),growth (CCRF-CEM leukemia),growth (MOLT-4 leukemia)
CO[C@H]1CC(c2ccc[nH]2)=N[C@]12O[C@@H](C)C[C@@H]1CCCCCCCc3ccc([nH]3)[C@H]12,-16.2% (active),29.4%,33.6%,-15.6% (active),15%,8.05% (active),9.32% (active),57.4%,22.7%,20.6%
COc1ccc(-c2nc3cc(C(=O)NC4CCCCC4)ccc3n2C2CCCCC2)cc1,92.4%,69.2%,96.4%,82.6%,91.5%,87%,89.2%,103%,94.4%,74.5%
COc1ccc(C(=O)/C=C/c2ccc(Cl)cc2)cc1S(N)(=O)=O,80.3%,87.3%,15.4%,33.1%,70%,58.4%,74.9%,84.6%,-18.3% (active),-5.39% (active)
CCOC(=O)C1=C(c2ccccc2)N=C2SC=C(c3cccc([N+](=O)[O-])c3)N2C1c1ccc(O)cc1 (stereo not given),96.7%,99.3%,96%,91%,104%,106%,94.3%,78.9%,98.1%,111%
O=C1c2c(c3c4cccnc4[nH]c3c3ccc4ccccc4c23)C(=O)N1O,91%,97.7%,26.5%,57.6%,133%,45%,47%,84.7%,15.3%,6.42% (active)
CCc1ccc(Cc2cnc(NC(=O)c3cc(C)oc3C)s2)cc1,59.4%,39.6%,45.1%,43.6%,60.1%,48.7%,22.2%,8.18% (active),28.5%,29.2%
CC(C)n1nc(-c2ccc3oc(N)nc3c2)c2c(N)ncnc21,-19.5% (active),-27.2% (active),3.13% (active),-20.9% (active),-30.4% (active),-14% (active),2.4% (active),-50.4% (active),11.7%,6.39% (active)
O=C(O)c1nn(-c2ccc(Cl)cc2)nc1N1CCCC1,102%,88.3%,101%,79.9%,133%,99.4%,97.6%,74.3%,100%,97.5%
COc1ccc(-c2cn(Cc3ccc4c(Br)cc(Br)c(O)c4n3)nn2)cc1,101%,84.2%,100%,-92.3% (active),91.3%,-68.7% (active),61.6%,99.6%,73.9%,87%
COc1c(O[C@@H]2OC(CO)[C@H](O)[C@H](O)C2O)cc2oc3cc(O)c(CC=C(C)C)c(O)c3c(=O)c2c1CC=C(C)C (stereo not given in full),97.3%,93.5%,84.4%,90.8%,110%,96.5%,103%,83.8%,92.9%,62.2%
COc1cccc(CNc2nnc(C)c(C)n2)c1O,106%,104%,96.7%,91.6%,108%,110%,100%,95.3%,101%,109%
CCN=c1sc2c(n1NC(=O)c1cc3ccc1CCc1ccc(cc1)CC3)C(=O)c1ccccc1C2=O,-40.6% (active),-61.3% (active),-91.2% (active),-73.1% (active),88.6%,-90.2% (active),8.85% (active),51.6%,-16% (active),-32.8% (active)
COc1cc2cc(Oc3ccc(NC(=O)Nc4ccc(F)c(C(F)(F)F)c4)cc3)c(C)nc2cc1OCCN1CCCCC1,102%,57.6%,91.7%,75.3%,118%,84.1%,-85% (active),84.7%,2.51% (active),-14.5% (active)
CNC1=C(Br)C(=O)c2c(C(=O)OC)c(C)nc(C)c2C1=O,52.1%,79.3%,45.4%,77.4%,132%,72%,68.2%,93.1%,77.3%,79.8%
CCOC(=O)CC1CSC(N/N=C(/C)c2cccc(C(F)(F)F)c2)=N1 (stereo not given),123%,89.3%,103%,80.2%,95.8%,106%,91.6%,97.4%,104%,95.8%
O=C1OCC2=C1C(c1cccc(F)c1)c1cc3c(cc1N2CCO)CCC3 (stereo not given),27%,40.9%,26.7%,37.8%,57.5%,22.8%,32.5%,5.8% (active),5.27% (active),11.4%
CC(C)C(=O)Nc1ncc(C(=O)NCCN(Cc2ccccc2)C(=O)c2ccc(S(=O)(=O)Nc3ccccc3)cc2)s1,97.8%,97.6%,91.4%,80.2%,100%,101%,92.4%,87.7%,96.2%,75.1%
COC(=O)[C@H](C)NC(=O)c1ccc(NC(=O)c2[nH]c(C)c(Cl)c2Cl)c(OCCN)c1,121%,103%,97.5%,98.2%,112%,99%,96%,88.9%,97.8%,91.2%
COc1cc(NC(=O)c2cncnc2Nc2ccc3c(ccn3Cc3cccc(F)c3)c2)cc(OC)c1,66.7%,85.3%,67.4%,37.9%,76.8%,54%,34.8%,24.3%,26.4%,19.8%
O=C1/C(=C/c2cccc([N+](=O)[O-])c2)COc2ccc(O)c(O)c21,-25.4% (active),34.7%,-71.3% (active),-98.8% (active),-48.5% (active),-98.4% (active),-67.5% (active),99.7%,0.148% (active),-1.81% (active)
CCOC(=O)c1c(C)c2c(n1Cc1ccccc1)CSc1cc(C#N)c(=O)[nH]c1-2,92.2% [100 µM],67.1% [100 µM],80.6% [100 µM],85.6% [100 µM],40.5% [100 µM],49.3% [100 µM],58.9% [100 µM],92% [100 µM],90.4% [100 µM],118% [100 µM]
O=C(CSc1nnc(-c2ccc(Cl)c(Cl)c2)n1-c1ccccc1)Nc1ccc(C(=O)/C=C/c2ccc(Cl)cc2)cc1,78.6%,88.3%,89.4%,66.2%,93.3%,98%,74.2%,82.5%,83.7%,80.5%
C[C@@H]1N=C(c2ccc(Cl)cc2Cl)Nc2nc3ccccn3c2C1=O,38.2%,82.5%,75.8%,52.4%,74.5%,60.2%,47.2%,60.7%,56.6%,50.4%
O=C(NS(=O)(=O)c1ccccc1)n1cc(-c2ccncc2)c(-c2cc(O)cc(Cl)c2)n1,95.5%,107%,100%,91.9%,127%,84.5%,94.2%,103%,87.4%,79.3%
O=C1c2ccccc2-c2c1c1ccncc1c(=O)n2CCCn1ccnc1,103%,96.8%,49.1%,19.1%,82.6%,0.133% (active),49.9%,80.9%,18.5%,-12.7% (active)
CCOC(=O)c1ccc2c(c1)[n+](=O)c(C(C)=O)c(C(F)(F)F)n2[O-],12.1%,29.1%,4.58% (active),27.4%,40.9%,5.29% (active),40%,12.5%,-18.1% (active),-56.4% (active)
